Screening data deposited in PubChem BioAssay by Center for Chemical Genomics, University of Michigan.
Many of the other results were omitted from the sample, so hits are more common in it than they were.
Dicer inh: human Dicer pre-microRNA cleavage inhibition | AID 1347074 | z-score at 25 µM | Q9UPY3 | 6% of 47,000 active | cat-ELCCA pre-miR-21 Dicer processing, chemiluminescence; active compounds read high; in the data active = z-score above about 3, passing the limit was not always enough;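 note: higher signal means more uncleaved substrate so more Dicer inhibition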
Target sequence (Q9UPY3 whole entry, looked up): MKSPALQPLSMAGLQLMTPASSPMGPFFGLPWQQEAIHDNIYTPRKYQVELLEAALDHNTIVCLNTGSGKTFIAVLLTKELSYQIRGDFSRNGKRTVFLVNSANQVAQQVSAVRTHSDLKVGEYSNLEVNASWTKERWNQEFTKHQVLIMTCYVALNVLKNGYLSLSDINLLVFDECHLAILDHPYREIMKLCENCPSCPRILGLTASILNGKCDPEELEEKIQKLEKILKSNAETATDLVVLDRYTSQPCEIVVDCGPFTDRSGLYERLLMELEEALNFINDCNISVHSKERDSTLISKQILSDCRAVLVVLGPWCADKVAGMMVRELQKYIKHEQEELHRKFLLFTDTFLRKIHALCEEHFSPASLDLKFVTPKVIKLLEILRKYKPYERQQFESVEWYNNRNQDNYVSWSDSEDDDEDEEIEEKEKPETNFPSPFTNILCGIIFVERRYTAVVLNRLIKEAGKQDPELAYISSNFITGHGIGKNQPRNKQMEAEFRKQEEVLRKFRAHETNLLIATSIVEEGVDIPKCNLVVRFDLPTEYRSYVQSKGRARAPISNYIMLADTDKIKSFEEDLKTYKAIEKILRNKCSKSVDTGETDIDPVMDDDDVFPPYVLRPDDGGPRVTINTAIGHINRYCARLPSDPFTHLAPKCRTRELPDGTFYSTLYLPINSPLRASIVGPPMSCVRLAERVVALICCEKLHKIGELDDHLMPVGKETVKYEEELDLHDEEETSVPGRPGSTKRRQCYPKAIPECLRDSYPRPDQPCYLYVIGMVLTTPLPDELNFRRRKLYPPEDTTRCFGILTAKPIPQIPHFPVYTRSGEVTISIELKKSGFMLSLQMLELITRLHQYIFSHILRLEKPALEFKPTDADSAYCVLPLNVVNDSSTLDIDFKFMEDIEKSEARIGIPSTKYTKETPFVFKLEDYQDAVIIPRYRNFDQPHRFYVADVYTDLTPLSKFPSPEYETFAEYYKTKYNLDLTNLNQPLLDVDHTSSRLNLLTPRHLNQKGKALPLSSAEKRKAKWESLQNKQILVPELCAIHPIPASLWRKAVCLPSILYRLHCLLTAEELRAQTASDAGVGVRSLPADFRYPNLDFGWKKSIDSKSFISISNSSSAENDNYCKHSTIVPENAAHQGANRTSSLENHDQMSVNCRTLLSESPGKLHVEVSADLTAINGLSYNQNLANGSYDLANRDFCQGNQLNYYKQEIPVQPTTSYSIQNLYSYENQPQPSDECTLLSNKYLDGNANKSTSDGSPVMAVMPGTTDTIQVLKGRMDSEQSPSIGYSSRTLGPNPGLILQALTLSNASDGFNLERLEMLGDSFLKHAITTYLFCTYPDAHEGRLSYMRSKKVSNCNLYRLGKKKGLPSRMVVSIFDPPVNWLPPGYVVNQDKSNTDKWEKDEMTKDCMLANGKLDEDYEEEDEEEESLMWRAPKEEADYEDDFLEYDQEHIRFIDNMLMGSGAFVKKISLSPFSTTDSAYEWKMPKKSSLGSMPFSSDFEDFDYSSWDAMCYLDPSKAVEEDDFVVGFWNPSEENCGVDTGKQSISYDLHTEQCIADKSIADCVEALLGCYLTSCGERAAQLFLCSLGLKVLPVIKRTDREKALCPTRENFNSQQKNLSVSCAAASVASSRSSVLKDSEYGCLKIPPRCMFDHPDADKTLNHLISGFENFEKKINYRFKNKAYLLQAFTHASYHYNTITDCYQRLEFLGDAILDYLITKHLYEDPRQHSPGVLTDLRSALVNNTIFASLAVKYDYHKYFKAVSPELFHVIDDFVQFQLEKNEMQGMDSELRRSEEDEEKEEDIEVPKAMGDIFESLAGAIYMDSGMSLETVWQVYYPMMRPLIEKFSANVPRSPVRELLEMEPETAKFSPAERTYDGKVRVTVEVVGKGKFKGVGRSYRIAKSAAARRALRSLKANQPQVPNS
A number is an active result; - = inactive.

SMILES | Dicer inh
Oc1ccc(/C=N/NC(=S)NC2CC3CCC2C3)cc1 (configuration not stated) | 24
CCOC(=O)c1oc2ccc(Br)cc2c1NC(=O)CN1CCOCC1 | -
Cn1c2c(c(=O)n(C)c1=O)CN(C1CC1)CN2 | -
c1ccc(-c2nc3c4c5c(sc4ncn3n2)CCCC5)cc1 | -
O=C(Cc1csc(-c2cccc(-n3cccc3)c2)n1)NNC(=O)c1ccc(C(F)(F)F)cc1 | -
Cn1ncc2c(NC3CCCCC3)ncnc21 | -
COc1cccc(-c2cnc(NCc3ccc(Br)cc3)n2C)c1 | -
S=c1[nH]nc2nc(-c3ccccc3)c(-c3ccccc3)nn12 | -
CC1(C)Cc2c(sc3ncn4nc(-c5ccncc5)nc4c23)CO1 | 3.1
Cc1csc2c(N3CCSCC3)ncnc12 | -
O=C(c1ccccc1)N1c2cc(Cl)ccc2OC1c1ccc(Cl)cc1 (configuration not stated) | -
O=C1C2ON(c3ccccc3)C(c3cccnc3)C2C(=O)N1c1ccc(Cl)cc1 (configuration not stated) | -
Oc1ccccc1Nc1nc(-c2cccnc2)nc2ccccc12 | 11.2
CC12CN3CC(C)(CN(C1)C3c1ccccc1O)C2 (configuration not stated) | -
O/N=C1/CCCc2c1nc(-c1ccccc1)n2O | -
Cc1ccc2nc(Cc3ccc4nc(N)sc4c3)oc2c1 | 4.7
CC(C)C(=O)N(c1cc2sc(=O)oc2c2ccccc12)S(=O)(=O)c1cccs1 | -
COC(=O)C1CCN(C(=O)C2c3ccccc3Oc3ccccc32)CC1 | 5
COc1ccc(Br)cc1S(=O)(=O)NC(=O)/C=C/c1ccccc1Cc1ccc2ccccc2c1 | -
NCCSC(=S)NC1CCCCCCC1 | -
NC(=O)C1CCN(C(=O)CCC(=O)O)CC1 | 3.5
O=C1C2C3C=CC(C3)C2C(=O)N1c1ccc(Cc2ccc(N3C(=O)C4C5C=CC(C5)C4C3=O)cc2)cc1 (configuration not stated) | -
O=C(Nc1cc(C(F)(F)F)ccc1Cl)C(=S)NC1CCCCC1 | -
COCCCNC(=S)NNS(=O)(=O)c1ccc(C)cc1 | -
C#CCN1C(=O)C(=O)c2cc(Br)ccc21 | 4.3
SMILES | Dicer inh
O=C(NCc1csc2ccccc12)C1CC1 | -
O=C1CSC(c2ccc(F)cc2)N1c1ccc2ccccc2c1 (configuration not stated) | -
CCNC(=S)N/N=C/c1cc(OC)c(OC)c(OC)c1 | -
O/N=C1\CCCc2[nH]c3ccccc3c21 | 5.06
CCSc1ccc(-c2noc(C(C)(C)C)n2)cn1 | -
CC(C)CSc1nc2ccccc2n1CC(=O)O | 3.2
Cc1nc(NCCO)c2c3c(sc2n1)CCCC3 | -
CC1CCCCN1C(=O)CSc1nc(-c2ccco2)cc(C(F)(F)F)n1 (configuration not stated) | -
Cc1cccc(NC(=O)Nc2cccc(Cl)c2)n1 | -
Cc1ccc(OC(=O)/C=C/c2cccs2)c([N+](=O)[O-])c1 | -
Cc1cc(N/C=C2\C(=O)c3c(sc(C)c3C)N(C)S2(=O)=O)nc(C)n1 | 3.57
CCCOC(=O)C1=C(C)NC2=C(C(=O)CC(C)(C)C2)C1c1ccncc1 (configuration not stated) | -
C=CCOc1ccc(C2c3c(oc4ccc(C)cc4c3=O)C(=O)N2CCOC)cc1OC (configuration not stated) | -
CN1CCN(C(=O)CCSc2nc(-c3ccc4c(c3)OCO4)cc(C(F)(F)F)n2)CC1 | -
CCCC(=O)N(c1ccc2oc(=O)sc2c1)S(=O)(=O)c1ccc(C(=O)O)cc1 | -
N#C/C(=C\c1cc(Br)cs1)C(N)=O | -
O=C1CC(c2ccccc2)Oc2ccccc21 (configuration not stated) | -
Cn1c(NCCCO)nc2c(c1=O)C1(CCCCC1)Cc1ccccc1-2 | -
Cc1ccc(C(C)C)c(OCCSc2ncnc3nc[nH]c23)c1 | -
CCCCN1C(=O)C(O)(CC(=O)c2c(C)n[nH]c2C)c2cc(Br)ccc21 (configuration not stated) | -
Cc1ccc(S(=O)(=O)n2nc(C)cc2N)cc1 | -
CC(C)=CC(=O)OCC(=O)c1ccc(C(F)(F)F)cc1 | -
Nc1nc(Cc2cc3ccccc3[nH]2)nc(NC2CCCCC2)n1 | 4
Cc1ccc(Nc2ncnc(N)n2)cc1C | -
CCOC(=O)N1CCN(CC(O)COCc2ccc3c(c2)OCO3)CC1 (configuration not stated) | 3.2
SMILES | Dicer inh
CN(C)c1ccc2c3c(cccc13)C(=O)N(c1ccccc1)C2=O | 3.4
O=C1CSCC(=O)N1Cc1ccncc1 | -
Cc1csc2c(=O)n(CCN3CCSCC3)c(=O)[nH]c12 | 5.9
Cn1c(=O)c2c(-c3ccccc3)n(C(CO)(CO)CO)cc2n(C)c1=O | -
O=S(=O)(Nc1cccc2cccnc12)c1ccccc1 | 7.7
CCCCn1c(SCC(=O)OC)nc2sc3c(c2c1=O)CCC3 | 4.3
CCCSc1nnc2c(n1)OC(CC)=Nc1ccccc1-2 | -
O=c1oc2c(-c3cccc(F)c3)cc(O)cc2s1 | 5
COc1cc2c(cc1OC)-c1c(C#N)c(-c3ccc4c(c3)OCO4)c(C(=O)c3ccccc3)n1CC2 | -
COc1ccc(OC)c(S(=O)(=O)N2CCN(C)CC2)c1 | -
CCCC1=C(C(=O)OCC)C(c2ccccc2)n2c(nc3ccccc32)N1 (configuration not stated) | -
Cn1c(-c2ccccc2)cnc1NCc1cc(Cl)ccc1O | -
COc1cccc(-c2nn3c(Cc4ccccc4)nnc3s2)c1 | -
Cc1nn2c3ccccc3n(CC(=O)c3ccc(Cl)cc3)c2nc1=O | -
CC(C)(C)c1cc(C(C)(C)C)c2oc(C(=O)O)cc(=O)c2c1 | -
CCSc1sc(C(=O)OC)c(-c2ccc(Cl)cc2)c1C#N | -
CCOC(=O)N1CCN(C(=O)CSc2ncccn2)CC1 | -
O=C1c2cccc3c(N4CCOCC4)ccc(c23)C(=O)N1c1cc(Cl)ccc1O | 8.3
CCCCOC(=O)C1C2C=CC3(CN(Cc4cccs4)C(=O)C13)O2 (configuration not stated) | -
Cc1ccc(C2C=C(c3ccc(Cl)cc3)Nc3nc(NS(C)(=O)=O)nn32)cc1 (configuration not stated) | -
CCOC(=O)c1ccc2nsnc2c1 | -
CCCCCOC(=O)C1=C(C)NC2=C(C(=O)CC(C)(C)C2)C1c1ccccc1OCC (configuration not stated) | -
FC(F)(F)c1cccc(Sc2ccc3nnc(-c4ccccc4)n3n2)c1 | -
COc1cc2nc(-c3ccccc3)oc(=O)c2cc1OC | -
O=C(CN1CCCCC1)N1c2ccccc2Sc2ccccc21 | -
SMILES | Dicer inh
CCNc1oc(COc2ccc(OC)cc2)nc1C#N | -
Cc1ccc2c(c1)-c1cc(C)nn1C(c1ccc(O)cc1)N2 (configuration not stated) | -
CCn1c(-c2cccs2)n[nH]c1=S | -
Nc1ccc2nc(-c3ccccc3)[nH]c2c1 | -
Cc1ccc(S(=O)(=O)NC(=O)Nc2cc(C)on2)cc1 | -
CCOC(=O)c1sc2sc(C(=O)OCC)c(C)c2c1C | -
Cc1ccc(S(=O)(=O)N2CCC(CC3CCN(S(=O)(=O)c4ccc(C)cc4)CC3)CC2)cc1 | -
Clc1ccc(C2=NN3C(C2)c2ccccc2OC3c2cccnc2)cc1 (configuration not stated) | 6
